Assay outcomes as filed in PubChem.
STK33 kin inh – inhibitors of human STK33 kinase; Q9BYT3; ADP-Glo luminescence, MBP substrate; inhibition, % at 12.5 µM; 27,000 compounds, 0.44% hits; AID 2322; in the data active = inhibition above about 20%
Target sequence (Q9BYT3 whole entry, looked up): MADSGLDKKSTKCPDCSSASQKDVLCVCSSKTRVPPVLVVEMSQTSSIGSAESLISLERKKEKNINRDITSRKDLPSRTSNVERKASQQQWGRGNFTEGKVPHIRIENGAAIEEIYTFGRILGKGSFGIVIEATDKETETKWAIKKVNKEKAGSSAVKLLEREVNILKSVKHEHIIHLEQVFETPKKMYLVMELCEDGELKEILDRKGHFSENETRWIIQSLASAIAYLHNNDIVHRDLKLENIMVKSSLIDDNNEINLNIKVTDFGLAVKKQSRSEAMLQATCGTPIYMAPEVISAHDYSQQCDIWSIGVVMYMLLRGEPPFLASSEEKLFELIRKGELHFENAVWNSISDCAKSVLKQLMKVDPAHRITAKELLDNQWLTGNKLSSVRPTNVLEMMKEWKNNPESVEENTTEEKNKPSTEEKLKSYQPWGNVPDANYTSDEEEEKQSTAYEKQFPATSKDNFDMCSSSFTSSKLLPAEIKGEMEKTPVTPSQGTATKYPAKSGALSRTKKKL
ID4 binder – binds human ID4 protein on microarray; 31,000 compounds, 1.2% hits; calls only; P47928; small molecule microarray, Flag-ID4 binding, fluorescence F/B; call rule not given here;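 note: a binder raises fluorescence above local background on the spot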
mut p53 react – restores mutant p53 pathway signaling in SW480 cells | SW480 PUMA-promoter luciferase, p53 mutant reactivation | activation, % at 9.98 µM | 28,000 compounds, 1.5% hits | AID 624151; in the data active = activation above about 52%
NOMO-1 viab – STK33 inhibitor candidate reducing NOMO-1 cell viability | inhibition, % (test concentration not listed) | NOMO-1 AML viability, CellTiter-Glo luminescence, 72 h | 37,000 compounds, 7.5% hits; in the data active = inhibition above about 80%
Numbers without * were called inactive; i = inactive; . = not tested or not shown; + = active, no number. The entries come from a sample that favours hits as a whole.

SMILES | STK33 kin inh | ID4 binder | mut p53 react | NOMO-1 viab
CCC(Sc1nnc(-c2ccc(NC(C)=O)cc2)n1C)C(=O)Nc1ccc(Br)cc1 (stereo unspecified) | -2.0 | i | -7.5 | 27.1
C[C@H](CO)N1C[C@H](C)[C@@H](CN(C)Cc2ccc(C(=O)O)cc2)Oc2c(NC(=O)Nc3cccc4ccccc34)cccc2C1=O | . | i | -14.2 | 11.4
COc1ccc(CN(C)C[C@@H]2Oc3c(NC(=O)Nc4ccc(C(F)(F)F)cc4)cccc3C(=O)N([C@@H](C)CO)C[C@@H]2C)cc1 | . | . | . | 11.0
C[C@H]1CN([C@@H](C)CO)C(=O)c2cccc(NC(=O)CCCCCC(=O)Nc3ccccc3N)c2O[C@H]1CN(C)CC1CC1 | . | . | . | 12.7
C[C@H](CO)N1C[C@H](C)[C@@H](CN(C)Cc2ccc(C(=O)O)cc2)Oc2c(NC(=O)Nc3ccc(F)cc3)cccc2C1=O | 1.9 | i | -0.5 | 2.6
Cc1noc(C)c1NC(=O)Nc1ccc2c(c1)CC(=O)N([C@@H](C)CO)C[C@@H](C)[C@@H](CN(C)S(=O)(=O)c1cn(C)cn1)O2 | -1.6 | i | 6.0 | -15.3
C[C@@H]1CCCCO[C@@H](CN(C)Cc2ccc(C(F)(F)F)cc2)[C@@H](C)CN([C@H](C)CO)C(=O)c2cc(NC(=O)c3ccncc3)ccc2O1 | -1.2 | . | . | 19.8
O=C(CCN1C(=O)/C(=C/c2ccc(Cl)cc2)SC1=S)Nc1ccccc1 | . | . | . | 9.7
C[C@@H]1CN([C@H](C)CO)C(=O)c2cc(N(C)C)ccc2O[C@@H](C)CCCCO[C@@H]1CN(C)S(=O)(=O)c1cccs1 | . | i | -4.2 | .
CNC[C@H]1Oc2ccc(NC(=O)c3ccncc3)cc2C(=O)N([C@H](C)CO)C[C@H]1C | . | . | . | 8.7
CCN(CC)c1cc(-c2cccs2)nc(SCC(=O)c2cccs2)c1C#N | . | . | . | 122.1*
Cc1noc(C)c1S(=O)(=O)N(C)C[C@H]1Oc2ccc(NC(=O)CCCN(C)C)cc2C(=O)N([C@H](C)CO)C[C@@H]1C | . | + | 5.3 | 1.4
COc1ccc(Cn2c3ccc(Br)cc3c3nc4ccccc4nc32)cc1OC | 1.0 | i | 7.5 | 24.8
COc1ccc(S(=O)(=O)N(C)C[C@H]2Oc3ccc(NC(=O)CCCN(C)C)cc3C(=O)N([C@H](C)CO)C[C@@H]2C)cc1 | . | + | -12.2 | 22.2
CC1Oc2ccccc2OC1(O)c1ccc(Br)cc1 (stereo unspecified) | . | . | . | 106.4*
COC(=O)c1ccccc1NC(=O)COc1ccc(C(C)C)cc1Br | -1.1 | i | 54.0* | 35.8
COc1ccc(C(=O)Nc2sc3c(c2C(N)=O)CCCC3)cc1OC | . | i | 76.0* | .
C[C@H](CO)N1C[C@H](C)[C@@H](CN(C)S(=O)(=O)c2cccs2)OCCCC[C@H](C)Oc2ccc(NS(C)(=O)=O)cc2C1=O | . | + | 7.4 | .
Cc1nn(Cc2nnc(SCc3c(Cl)cccc3Cl)o2)c(C)c1Br | 4.7 | . | . | 21.3
C[C@@H]1CN([C@@H](C)CO)C(=O)c2cc(NC(=O)Nc3ccccc3)ccc2O[C@@H]1CN(C)Cc1ccc(Cl)c(Cl)c1 | . | . | . | 111.7*
Cc1noc(C)c1NC(=O)Nc1cccc2c1O[C@H](CN(C)Cc1ccc(-c3ccccc3)cc1)[C@@H](C)CN([C@@H](C)CO)C2=O | . | . | . | 36.1
Cc1ccc2oc(-c3ccc(NC(=O)Cn4c(=O)oc5ccccc54)cc3)nc2c1 | 5.2 | i | 60.3* | 11.3
O=C(CC1c2ccccc2Oc2ccccc21)Nc1ccc(Cc2ccncc2)cc1 | 4.3 | i | -40.0 | 134.6*
CCC(Sc1nnnn1-c1ccccc1)C(=O)Nc1cccc([N+](=O)[O-])c1 (stereo unspecified) | -5.9 | i | -5.4 | 29.1
Cc1ccccc1OCC(O)Cn1c2ccccc2c2ccccc21 (stereo unspecified) | -2.0 | . | . | -30.2
SMILES | STK33 kin inh | ID4 binder | mut p53 react | NOMO-1 viab
Cc1cc(N)nc(COc2ccc([N+](=O)[O-])cc2)n1 | 0.2 | i | 15.4 | -1.0
O=C(Nc1cccc(Br)c1)c1cccc2c1C(=O)c1ccccc1-2 | . | . | . | 101.6*
CN(C)CCCN1C(=O)C(=O)C(C(=O)c2cccs2)C1c1ccc(Cl)c(Cl)c1 (stereo unspecified) | -0.3 | i | -1.9 | -1.8
COc1ccc(NC(=O)Nc2ccc3c(c2)CC(=O)N([C@@H](C)CO)C[C@H](C)[C@H](CN(C)S(=O)(=O)c2ccc(F)cc2)O3)cc1 | 0.9 | . | . | 109.7*
C[C@H](CO)N1C[C@H](C)[C@H](CN(C)Cc2ccc(C(=O)Nc3ccccc3N)cc2)Oc2c(NS(=O)(=O)c3cccs3)cccc2C1=O | . | . | . | 87.8*
c1ccc(-c2cnc3nonc3n2)cc1 | . | . | . | 114.5*
OC[C@@H]1[C@H]2c3ccccc3OC1(CO)N=C1SCCCN12 | . | i | . | .
Cc1ccccc1C1CC(=O)c2c(ccc3ccccc23)N1 (stereo unspecified) | . | . | . | 139.7*
C[C@@H]1CN([C@@H](C)CO)C(=O)c2cc(C#CC3(O)CCCC3)cnc2O[C@@H]1CN(C)S(=O)(=O)c1ccccc1 | . | . | 6.8 | .
C=C(C)C(=O)O[C@H]1C[C@@]2(C)O[C@@H]2[C@H]2O[C@H]2C(=C)[C@@H](O)[C@H]2OC(=O)C(=C)[C@@H]21 | -9.5 | . | -50.7 | .
O=C(OCc1ccc(-c2cccc(Cl)c2Cl)o1)c1cccnc1 | 2.4 | i | 3.6 | -1.8
C[C@@H]1CN([C@H](C)CO)C(=O)c2cccc(NC(=O)c3nc4ccccc4s3)c2O[C@H]1CN(C)CC1CCCCC1 | . | . | . | 116.1*
C[C@H](CO)N1C[C@H](C)[C@@H](CN(C)Cc2ccc(Oc3ccccc3)cc2)Oc2ccc(NC(=O)Nc3ccc(C(F)(F)F)cc3)cc2C1=O | . | . | . | 127.9*
C[C@@H]1CN([C@@H](C)CO)C(=O)Cc2cc(NS(=O)(=O)c3ccc(F)cc3)ccc2O[C@@H]1CN(C)Cc1ccc(C(=O)Nc2ccccc2N)cc1 | . | . | . | 112.1*
C[C@@H]1CN([C@@H](C)CO)C(=O)Cc2cc(NC(=O)Nc3cccc4ccccc34)ccc2O[C@@H]1CN(C)C(=O)Nc1ccc(C(F)(F)F)cc1 | 5.3 | . | . | 107.3*
C[C@@H]1CN([C@H](C)CO)C(=O)c2cc(NC(=O)Nc3ccc(C(F)(F)F)cc3)ccc2O[C@H]1CN(C)C(=O)Nc1ccc(C(F)(F)F)cc1 | . | . | . | 108.6*
COC(=O)Cc1c(C)c2cc(Cl)c(OC(C)C(C)=O)cc2oc1=O (stereo unspecified) | -3.5 | i | 68.4* | -14.5
Cc1ccc(S(=O)(=O)N(C)CC(=O)Nc2ccc(C)c(C)c2)cc1 | 5.1 | i | 8.7 | 9.9
Cc1cc(C)nc(SCc2csc(N)n2)n1 | -2.3 | + | 9.3 | -2.7
C[C@@H]1CN([C@H](C)CO)C(=O)c2cc(NC(=O)NC3CCCCC3)ccc2O[C@@H]1CN(C)Cc1ccc(C(=O)Nc2ccccc2N)cc1 | . | . | . | 99.0*
Cc1ccc(S(=O)(=O)N(C)C[C@H]2Oc3c(NC(=O)CCCCCC(=O)Nc4ccccc4N)cccc3C(=O)N([C@H](C)CO)C[C@H]2C)cc1 | . | . | . | 57.3
O=C(COc1cc(Cl)c(Cl)cc1Cl)Nc1cccnc1 | -0.8 | i | 116.8* | 7.8
C[C@@H]1CN([C@H](C)CO)C(=O)c2cccc(NC(=O)c3nc4ccccc4s3)c2O[C@H]1CN(C)Cc1ccc(Cl)c(Cl)c1 | . | . | . | 91.3*
